Rtt109 Vps75: inhibitors of Candida albicans Rtt109/Vps75 histone acetyltransferase; actives 0.16% (n = 330,000); purified Rtt109/Vps75, ThioGlo CoA-SH fluorescence, 4 h; Q5AAJ8; inhibition, % at 34.9 µM;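 active means inhibition of at least 50% in every replicate; inconclusive means best replicate reaches 50% inhibition but some replicates fall short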
PvdQ inh: P. aeruginosa PvdQ acylase inhibition; purified PvdQ acylase, fluorescence plate reader; inhibition, % at 10 µM; actives 0.063% (n = 340,000); AID 488965; in the data active means inhibition above about 30%, passing the limit was not always enough; inconclusive means no clear call, values can overlap the other calls;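 further: 0% = vehicle neutral wells and 100% = reference inhibitor wells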
ERp5 block: inhibitors of human ERp5 | AID 651711 | actives 0.05% (n = 350,000) | inhibition, % at 9.99 µM | ERp5 insulin aggregation, absorbance 650 nm, 90 min;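 active means mean replicate inhibition above about 25%, with every replicate also reaching it, limit read from the data, passing the limit was not always enough; inconclusive means only one of those two criteria met; inactive means neither criterion met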
PDI inh: blocks human protein disulfide isomerase activity. P07237. PDI insulin aggregation turbidity, A650, 90 min. inhibition, % at 10 µM. actives 0.052% (n = 350,000);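 active means mean inhibition across replicates of 30% or more, whatever share of single replicates reach that level; inconclusive means mean inhibition below 30% while every single replicate reaches 30%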
Target sequence (P07237 whole entry, looked up): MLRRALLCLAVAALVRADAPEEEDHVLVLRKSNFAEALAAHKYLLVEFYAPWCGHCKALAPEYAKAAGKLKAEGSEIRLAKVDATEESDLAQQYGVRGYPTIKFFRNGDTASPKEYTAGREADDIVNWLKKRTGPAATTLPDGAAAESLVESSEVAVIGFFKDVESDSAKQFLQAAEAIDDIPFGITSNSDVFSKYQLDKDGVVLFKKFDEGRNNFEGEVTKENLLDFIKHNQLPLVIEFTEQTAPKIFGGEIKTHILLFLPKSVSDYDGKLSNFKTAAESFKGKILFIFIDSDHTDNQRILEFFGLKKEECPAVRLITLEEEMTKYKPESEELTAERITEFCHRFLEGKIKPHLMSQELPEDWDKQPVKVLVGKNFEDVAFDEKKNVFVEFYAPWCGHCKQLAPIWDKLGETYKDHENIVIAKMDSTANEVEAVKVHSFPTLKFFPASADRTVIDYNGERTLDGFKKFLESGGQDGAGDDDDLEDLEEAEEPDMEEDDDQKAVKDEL
ERAP1 HTS inh: inhibitors of human ERAP1 aminopeptidase; Q9NZ08; recombinant ERAP1, Leu-AMC fluorescence, 60 min; inhibition, % at 10.7 µM; actives 0.15% (n = 340,000); AID 652197;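 active means mean replicate inhibition of at least 30%, or all replicates individually reaching that 30% level; inactive means mean below 30% and not every replicate reaching it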;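 further: 0% = neutral control wells and 100% = L-leucinethiol positive control wells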
Numbers without * were called inactive; ? = inconclusive; / = no result given; ! = not active in a repeat. Shown are actives, neighbours in structure and some others; about 0.35% of the full set was active somewhere.

SMILES	Rtt109 Vps75	PvdQ inh	ERp5 block	PDI inh	ERAP1 HTS inh
CCOc1ccc(Nc2ncnc3ccc([N+](=O)[O-])cc23)cc1	13.5	86.4*	4.0	-3.1	-1.0
Cn1cnc(C(=O)N2CCN(C(=O)OC(C)(C)C)CC2)c1C(=O)N1CCN(C(=O)OC(C)(C)C)CC1	2.7	5.1	9.7	-1.0	105.8*
C[C@@H]1CN([C@@H](C)CO)C(=O)c2cc(NC(=O)c3ccccc3)ccc2O[C@@H](C)CCCCO[C@H]1CN(C)C(=O)C1CCCCC1	/	/	8.0	/	-2.0
CCCNC(=O)[C@@H]1[C@@H](CO)[C@@H]2Cn3c(cccc3=O)[C@H]1N2S(=O)(=O)c1ccccc1C	/	/	-5.9	/	1.0
COc1cc(SC#N)ccc1N=Cc1c(C)[nH]n(-c2ccc(Cl)cc2)c1=O	-1.2	-17.1	/	-3.9	/
Cc1cccc(C)c1NC(=S)Nc1ccc(F)cc1	4.2	-1.4	6.7	1.4	-1.9
C[C@H](CO)N1C[C@H](C)[C@@H](CN(C)C)Oc2cc(-c3ccncc3)ccc2S1(=O)=O	/	/	1.3	/	1.0
COc1ccc2c3c([nH]c2c1)[C@H](CO)N(C(=O)CN(C)C)CC31CCN(CC2CCCC2)CC1	/	/	73.5*	/	1.0
C[C@H]1CCC/C=C/[C@@H]2C[C@H](O)C[C@H]2[C@H](O)[C@H](S(=O)c2ccc(O)cc2)CC(=O)O1 (some centres undefined)	-0.9	-10.9	-16.5	8.6	67.1*
C/C=C/c1ccc2c(c1)O[C@H](CN(C)S(C)(=O)=O)[C@H](C)CN([C@@H](C)CO)S2(=O)=O	/	/	7.7	/	3.8
COc1cc(SC#N)ccc1N=Cc1c(C)[nH]n(-c2ccc(C)c(C)c2)c1=O	55.6*	1.2	0.4	-16.3	-1.9
COc1ccc(C(=O)NNC(=O)c2ccncc2)cc1	65.4*	15.3	/	-5.7	/
C[C@@H]1CN([C@@H](C)CO)C(=O)c2cc(-c3cncnc3)cnc2O[C@@H]1CN(C)C(=O)Cc1ccccn1	/	/	2.9	/	0.2
NCCCCCCNC(=O)[C@@H]1C[C@@H]2C(=O)N[C@@H](Cc3ccccc3)C(=O)N2[C@@H]1c1ccc(O)cc1	/	/	-1.3	/	-0.7
CC1=C(C)/C(=N\OS(=O)(=O)c2ccc(C)cc2)C=CC1=O	108.6*	22.3	/	3.6	/
COc1ccc(NC(=O)N(C)C[C@@H]2Oc3ccc(NC(=O)C4CCCCC4)cc3C(=O)N([C@@H](C)CO)C[C@H]2C)cc1	/	/	2.5	/	-1.9
CN(C)C(=O)C[C@H]1C[C@@H]2c3cc(NC(=O)NC4CCCCC4)ccc3O[C@@H]2[C@H](CO)O1	/	/	1.1	/	-0.6
Cc1ccc(C(OCC(C)(C)C[N+](C)(C)C)c2ccccc2)cc1 (centres undefined)	-6.9	-7.6	4.0	3.2	38.6*
CC1CCC(C(C)C)C(OC(=O)Cn2c(-c3ccc(Cl)cc3)[n+](C)c3ccccc32)C1 (centres undefined)	19.4	12.2	3.1	8.3	31.0*
CN(C)Cc1cn(CC[C@H]2CC[C@H](NC(=O)Nc3ccc4c(c3)OCO4)[C@@H](CO)O2)nn1	/	/	-4.4	/	/
N#C/C(=C\c1ccco1)c1nc2ccccc2s1	4.0	?	/	2.1	/
COC(=O)C[C@@H]1CC[C@H]2[C@@H](COC[C@@H](O)CN2S(=O)(=O)c2ccccc2C)O1	/	/	0.1	/	-2.4
CCOC(=O)C1CCCN(C(=O)c2ccc3nc(-c4ccc(OC)c(OC)c4)c(-c4ccc(OC)c(OC)c4)nc3c2)C1 (centres undefined)	12.4	-1.5	12.5	6.9	33.8*
Cc1ccc(S(=O)(=O)Nc2ccc3c(c2)C(=O)N([C@@H](C)CO)C[C@H](C)[C@@H](CN(C)S(=O)(=O)c2ccc(C)cc2)OCCCC[C@H](C)O3)cc1	/	/	-3.2	/	-4.4
NS(=O)(=O)c1ccc(CNC(=O)C2(c3ccc(Cl)cc3)CC2)cc1	1.3	-4.7	-2.1	-0.7	-1.3
SMILES	Rtt109 Vps75	PvdQ inh	ERp5 block	PDI inh	ERAP1 HTS inh
CC(C(=O)OCC(=O)c1ccc([N+](=O)[O-])cc1)N1C(=O)C2C3CCC(C3)C2C1=O (centres undefined)	107.5*	-12.5	0.8	4.5	-2.9
O=C(Nc1nc(-c2ccc(S(=O)(=O)N3CCOCC3)cc2)cs1)c1ccccc1	7.2	0.1	-9.6	-1.1	-0.7
CCCCCCn1c2c(c(=N)c3c1CCC3)CCC2	1.1	-6.5	/	20.4	/
COc1cccc(NC(=O)Nc2ccc3c(c2)C(=O)N(C)[C@H]2CC[C@@H](CC(=O)NCCc4ccccc4)O[C@H]2CO3)c1	/	/	1.5	/	1.5
O=C(C[C@H]1CC[C@@H](NC(=O)c2ccccn2)[C@@H](CO)O1)NCc1cc(F)cc(F)c1	/	/	0.4	/	8.2
Cc1noc(C)c1S(=O)(=O)Nc1ccc2c(c1)C(=O)N([C@@H](C)CO)C[C@H](C)[C@H](CN(C)C(=O)c1ccccc1)OCCCC[C@@H](C)O2	/	/	0.4	/	3.3
C[n+]1ccccc1/C=C/c1cc(Br)ccc1O	-19.2	-14.0	0.7	12.1	11.1
CC(O)/C=C/c1cccc[n+]1C (centres undefined)	-1.3	7.5	-0.9	6.5	107.5*
C[n+]1ccccc1/C=N/O	6.5	5.0	1.9	-4.8	92.2*!
CCCC[n+]1c(C)sc2cc(OC)ccc21	185.4*	2.0	0.2	0.1	35.4*
CC(NC(=O)CCc1nnc(C2(c3ccc(Cl)cc3)CCC2)o1)C1CC1 (centres undefined)	-0.1	-4.6	-0.9	5.3	7.5
S=C1NC2(CCCCC2)Cc2ccccc21	50.5*	7.7	/	-2.7	/
Cn1cnc(C(=O)N2CCN(c3ccccc3)CC2)c1C(=O)N1CCN(c2ccccc2)CC1	-2.0	5.9	-4.6	-0.9	21.2
CCCCC(=O)OC1CCC2C3CCc4cc(O)ccc4C3CCC12C (centres undefined)	3.6	-5.2	0.8	70.9*	-0.5
COCc1cc(C)c(C#N)c(=S)[nH]1	79.6*	-4.8	/	-7.4	/
C[C@@H]1CN([C@@H](C)CO)C(=O)c2cc(C#CCc3ccccc3)cnc2O[C@@H]1CN(C)Cc1cccc(F)c1	/	/	10.5	/	1.6
CC[C@]12c3[nH]c4cc(-c5ccco5)ccc4c3CCN1C(=O)[C@@H](CC(=O)NCc1ccco1)C[C@@H]2C(=O)N1CCN(C(=O)C2CC2)CC1	-12.6	-9.3	1.0	14.0	-3.0
CCC(=O)Nc1ccc2c(c1)C(=O)N(C)[C@H]1CC[C@H](CC(=O)NCC3CC3)O[C@@H]1CO2	/	/	-0.6	/	0.4
C[C@H](CO)N1C[C@H](C)[C@H](CN(C)Cc2ccc(Oc3ccccc3)cc2)Oc2c(NC(=O)Nc3ccc(C(F)(F)F)cc3)cccc2C1=O	/	/	-6.4	/	-3.5
COc1ccc(S(=O)(=O)N(C)C[C@H]2OCCCC[C@@H](C)Oc3ccc(NC(=O)c4ccccc4)cc3C(=O)N([C@@H](C)CO)C[C@@H]2C)cc1	/	/	4.6	/	-3.9
CCOc1ccc(CNC2CCCc3ccccc32)cc1 (centres undefined)	3.2	38.4*	8.2	6.1	5.4
CC(=O)Nc1ccc(C(=O)OCC(=O)NCc2ccccc2)cc1	7.7	20.0	5.8	-2.3	0.9
CC1C[N+](=C2C=C(N3CCOCC3)CC(C)(C)C2)CC(C)O1 (centres undefined)	31.1	10.1	-3.3	-5.0	55.4*
O=C(NC1CCCC1)[C@@H]1[C@@H](CO)[C@@H]2Cn3c(ccc(-c4cccnc4)c3=O)[C@H]1N2CC1CC1	/	/	27.7*	/	/
CC(C)CC(=O)NC(=S)Nc1ccc(S(=O)(=O)NC(C)(C)C)cc1	55.1*	1.7	3.2	2.6	-4.8
COc1ccc(C2c3ccc(O)cc3Oc3ncn(CCN4CCOCC4)c(=N)c32)cc1OC (centres undefined)	-10.1	-7.5	2.9	53.6*	-0.5
CCn1c(SCC(=O)NCc2ccccc2)nnc1C(CO)NC(=O)c1ccccc1 (centres undefined)	-11.4	-8.9	-2.7	1.2	32.4*

High-throughput results deposited in PubChem by Broad Institute.
